BAZ2B block = qHTS Assay for Inhibitors of BAZ2B; Bromodomain adjacent to zinc finger domain protein 2B (Homo sapiens), Q9UIF8; AlphaScreen BAZ2B-H3K14Ac peptide displacement; Potency, µM (titrated, usually from 114 µM), most hits filed as inhibitors; actives 4.4% (n = 360,000); AID 504333, 2011; also: nearly all actives have a fitted effect of over 60% in size
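BAZ2B 50 nM plus b-H3(5-23)K14Ac 50 nM, PBS pH 7.4/0.01% Tween-20, 30 min RT; compound added (max 110 uM), 30 min RT; streptavidin donor/Ni-chelate acceptor beads 10 ug/mL final, 20 min dark; AlphaScreen read.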
JMJD2A Tudor inh = qHTS Assay for Inhibitors of JMJD2A-Tudor Domain. AlphaScreen JMJD2A-Tudor / H3K4me3 peptide binding. Potency, µM (top dose mostly 114 µM), hits mostly inhibitors. actives 4.4% (n = 390,000). AID 504339, 2011; also: nearly all actives have a fitted effect of over 50% in size
G9a block = qHTS Assay for Inhibitors of Histone Lysine Methyltransferase G9a; G9a H3K9 monomethylation, AlphaScreen, 2 h; actives 8.8% (n = 350,000); Potency, µM (series often up to 102 µM), actives largely listed as inhibitors; AID 504332, 2011; Histone-lysine N-methyltransferase EHMT2 (Homo sapiens), Q96KQ7; also: nearly all actives have a fitted effect of over 75% in size
Target sequence (Q96KQ7 913-1193 limits assumed): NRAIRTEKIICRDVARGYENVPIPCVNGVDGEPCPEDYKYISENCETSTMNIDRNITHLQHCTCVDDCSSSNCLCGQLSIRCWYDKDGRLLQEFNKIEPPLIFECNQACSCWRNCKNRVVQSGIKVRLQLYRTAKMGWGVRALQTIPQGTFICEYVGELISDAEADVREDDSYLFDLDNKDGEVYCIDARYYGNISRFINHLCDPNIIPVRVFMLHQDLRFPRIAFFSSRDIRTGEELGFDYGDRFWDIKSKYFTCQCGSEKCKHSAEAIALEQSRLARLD
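Signal arises when biotinylated H3K9 peptide, once monomethylated, bridges streptavidin donor and antibody-captured acceptor beads. Enzyme at 20 nM was preincubated 15 min with test compounds; peptide 500 nM and SAM 20 uM then reacted for 2 h.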
GLS inhibitor = qHTS for Inhibitors of Glutaminase (GLS) | actives 0.21% (n = 410,000) | AID 624170, 2012 | GLS enzymatic activity, qHTS titration | Glutaminase kidney isoform, mitochondrial (Homo sapiens), O94925 | Potency, µM (top dose mostly 45.5 µM), usual class: inhibitors
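hKGA in 45 mM KH2PO4 pH 8.2, 0.02% Tween-20 with pin-transferred compounds; 1 mM L-glutamine (stock) plus glutamate oxidase/HRP/Amplex Red coupling added. Fluorescence read initially and after 30 min at RT.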
HP1b binding inh = HTS for Inhibitors of HP1-beta Chromodomain Interactions with Methylated Histone Tails; Chromobox protein homolog 1 (Homo sapiens), P83916; AlphaScreen HP1-beta / biotin-H3K9me3 peptide binding; Potency, µM (doses to about 114 µM), actives largely listed as inhibitors; actives 0.56% (n = 390,000); AID 540317, 2011; also: nearly all actives have a fitted effect of over 70% in size
Target sequence (P83916 whole entry, looked up): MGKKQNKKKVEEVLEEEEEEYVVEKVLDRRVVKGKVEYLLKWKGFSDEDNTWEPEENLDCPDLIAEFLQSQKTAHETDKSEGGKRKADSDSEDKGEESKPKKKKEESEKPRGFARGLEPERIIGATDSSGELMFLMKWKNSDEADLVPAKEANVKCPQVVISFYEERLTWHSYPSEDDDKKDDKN
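AlphaScreen: HP1-beta (50 nM) preformed 30 min with biotin-H3(1-18)K9me3 peptide (50 nM) in PBS pH 7.4, 0.01% Tween-20. Compound added for 30 min at RT, then streptavidin donor/nickel chelate acceptor beads (10 ug/mL) for 30 min.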
Each line names hits and unclear results; the compound was inactive in the other large screens; ! = not active in a repeat. Compounds with a hit are over-represented: about 10% of the library has one in this group of screens. Calls follow the shape of the dose curve; as a rule, active = well fitted curve in the direction sought with a large enough effect; inconclusive = small, poorly fitted or top-dose-only effect, or another doubt; inactive = no such curve, though single readings can be large; an effect the other way counts as inactive or inconclusive.

CCc1ccccc1NC(=O)Cn1nnc(-c2nc(-c3ccncc3)no2)c1N	G9a block 7.08µM
CCC(C)Nc1nc(Cl)nc(N(C#N)CN2C(=O)c3ccccc3S2(=O)=O)n1 (configuration not stated)	JMJD2A Tudor inh inconclusive, G9a block inconclusive
O=C(c1cc(-c2ccncc2)nc2ccc(Cl)cc12)N1CCN(Cc2ccc3c(c2)OCO3)CC1	BAZ2B block 40µM, JMJD2A Tudor inh inconclusive, G9a block inconclusive
CCOC(=O)c1sc(NC(=O)c2ccc(S(=O)(=O)N3CCOCC3)cc2)cc1C	none
CCCCC(=O)Nc1ccnc(-c2cccnc2)n1	none (no result: G9a block)
COc1c(C)cccc1C(=O)Nc1ccc(OCC(=O)N2CCOCC2)cc1C	BAZ2B block 56µM
O=C(Nc1ccccc1Cl)OC1CCCCC1	none
CN(C)c1ccc(NC(=O)CSCc2nc3c(nnn3Cc3ccc(F)cc3)c(=O)[nH]2)cc1	BAZ2B block inconclusive, JMJD2A Tudor inh 50.1µM, G9a block inconclusive
Cn1nccc1C(=O)Nc1cc(Cl)ccc1Cl	none (no result: BAZ2B block, G9a block)
Cc1nc2cc(NC(=O)NCc3ccco3)ccc2n1C	none
CC(=O)c1cccc(NC(=O)c2ccc(C(=O)Nc3cccc(C(C)=O)c3)nc2)c1	BAZ2B block inconclusive, JMJD2A Tudor inh 20µM, G9a block inconclusive
CC1CCCN(CCOCCOc2ccc(Br)cc2Cl)C1 (configuration not stated)	BAZ2B block inconclusive, JMJD2A Tudor inh 2.82µM, G9a block 10µM, HP1b binding inh inconclusive
Cc1nccc(-c2sc(-c3cccs3)nc2C)n1	none
Cc1cccc(NC(=O)CSC2=NN3CCCC(=O)N=C3S2)c1C	BAZ2B block 50.1µM, JMJD2A Tudor inh inconclusive
CCOC(=O)c1ccc(S(=O)(=O)Nc2cc(C(=O)O)ccc2Cl)cc1	G9a block 7.9µM
Cn1c(=O)c2c(nc(CN3CCN(Cc4ccccc4)CC3)n2Cc2ccccc2)n(C)c1=O	none (no result: JMJD2A Tudor inh, GLS inhibitor, HP1b binding inh)
CCN1CCN(C(=O)Nc2ccccc2OC)CC1	BAZ2B block 28µM, JMJD2A Tudor inh 2.2µM, G9a block 2.2µM, HP1b binding inh inconclusive
COc1ccccc1N1CCN(CCCNc2cc(=O)n(C)c(=O)n2C)CC1	G9a block 22µM! (no result: JMJD2A Tudor inh, HP1b binding inh)
CCOCCCNCC(=O)N1CCN(S(=O)(=O)c2ccc(C)cc2)CC1	BAZ2B block 79µM, JMJD2A Tudor inh 4µM, G9a block 4.5µM
CC(C)=NOc1nc(N(C)C)nc(N2CCOCC2)n1	JMJD2A Tudor inh 56µM
COCCN=c1scc(-c2cccs2)n1/N=C/c1ccc(O)c(O)c1O	BAZ2B block 35.5µM, JMJD2A Tudor inh 8.91µM, G9a block 5.62µM, GLS inhibitor inconclusive, HP1b binding inh inconclusive
CC(=O)Nc1ccc(N2CCN(C(=O)c3cccs3)CC2)cc1	none
CCOC(=O)C(=NC1CCCCC1)NNc1cccc(C(F)(F)F)c1	G9a block 50µM
c1ccc(N2CCN(Cc3ccc4c(c3)OCO4)CC2)nc1	JMJD2A Tudor inh 28µM, HP1b binding inh inconclusive (no result: BAZ2B block, G9a block)
CC(=O)c1sc(NC(=O)CCS(=O)(=O)c2ccccc2)nc1C	none
CCCn1c(SCC(=O)N2CCCC2)nc2c1c(=O)n(C)c(=O)n2C	none
CCOc1ccc(CNC(=S)NCc2ccc(OCC)cc2)cc1	none
CC(C)CC(NS(=O)(=O)OCC(Cl)(Cl)Cl)c1ccccc1 (configuration not stated)	JMJD2A Tudor inh 40µM, GLS inhibitor inconclusive
O=CNC(=O)c1ccccc1C(=O)O	none
CN(C)c1ccc(CNC(=O)Cc2ccc(NC(=O)N3CCCCc4ccccc43)cc2)cc1	BAZ2B block 45µM, JMJD2A Tudor inh 50µM, G9a block 13µM

Screening results as filed in PubChem.
